Assay results as given in PubChem BioAssay (NCI).
Several values for one entry are separate records, joined by “and”; a condition that tells them apart may be missing. Identical values can stand only once. Compounds without any hit were thinned out: in the full panel of roughly 83,000, 20% have a hit.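 Compound tested at a single concentration for 48 hours in 96-well plates; a percent growth value below 10 was scored as active.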 Some compounds were tested as several samples or in several runs, with calls that do not always agree. Activity calls are given as the source filed them.

System: HL-60(TB) leukemia
Assay: NCI-60 one-dose screen, 48 h (100 = growth as untreated, 0 = no growth, -100 = all killed)
Conditions: 10 µM unless noted

Row | Structure (SMILES) | growth
1 | N#Cc1c(-c2ccccc2)nc(SCC2CO2)nc1N1CCOCC1 (stereo not drawn) | 63.7% (inactive)
2 | CCn1cnc(C[C@H](NC(=O)[C@H](CCCCNC(=O)Nc2cc(C(F)(F)F)cc(C(F)(F)F)c2)NC(=O)Nc2cc(C(F)(F)F)cc(C(F)(F)F)c2)C(=O)OC)c1 | -48.7% [100 µM] (active)
3 | CC(=O)Nc1nc(C)c(C(=O)NN)s1 | 117% (inactive)
4 | COc1ccc(S(=O)(=O)Nc2ccc(OCc3nnc(-c4ccc(Cl)cc4)o3)c(F)c2)cc1 | 51.2% (inactive)
5 | O=[N+]([O-])c1ccc(Cl)c(S(=O)(=O)O)c1 | 96.4% (inactive)
6 | CNC(=O)c1cc(Oc2ccc(CC(=O)Nc3cc(C(C)(C)C)cn3C)cc2)ccn1 | 77.5% (inactive)
7 | O=C1/C(=C/c2ccc(-c3ccc(Br)cc3)o2)SC(=S)N1CCc1ccc(O)cc1 | 44.3% (inactive)
8 | COc1ccc(-c2csc(NC(=O)CN3CCN(c4cc5c(cc4F)c(=O)c(C(=O)O)cn5C4CC4)CC3)n2)cc1 | -25% (active)
9 | Cc1ccc2c(c1)/C(=N\N=C/c1cn(C(C)C)c3ccccc13)C(=O)N2 | -33.3% (active)
10 | Cc1ccc(Sc2oc(-c3ccc(C)cc3)nc2[P+](c2ccccc2)(c2ccccc2)c2ccccc2)cc1 | -45% (active)
11 | CC(=O)O[C@H]1C(=O)[C@@]2(C)C([C@H](OC(=O)c3ccccc3)[C@]3(O)C[C@H](OC(=O)[C@H](O)[C@@H](NC(=O)c4ccccc4)c4ccccc4)C(C)=C1C3(C)C)[C@]1(OC(C)=O)CO[C@@H]1C[C@@H]2O (stereo partly drawn) | 9.14% (active)
12 | CCCCCOc1ccc(/C=N/Nc2cc(C)nc3ccc(Br)cc23)cc1 | -2.49% (active)
13 | CC(C)(C(=O)c1cccnc1)c1cccnc1 | 99.5% (inactive) and 126% (inactive)
14 | CCN1CCN(CCC(=O)Nc2cccc(-n3cc(-c4ccncc4)c(-c4ccc(Cl)c(OC)c4)n3)c2)CC1 | -42.1% (active)
15 | NC1(c2ccc(-c3nc4ccn5c(=O)[nH]nc5c4cc3-c3ccccc3)cc2)CCC1 | 50.1% (inactive)
16 | COC(=O)c1ccc2c(c1)C(=O)c1c-2n(CCCN)c(=O)c2cc([N+](=O)[O-])ccc12 | -85.9% (active)
17 | CC(C)[C@@H]1CC[C@@H]2[C@@H]1[C@H](OC(=O)/C=C/c1ccccc1)[C@]1(C(C)C)C[C@@H](OC(=O)CO)[C@@]2(C)O1 | 84.6% (inactive)
18 | Cn1cnc2c1c(=O)n(CCC(=O)Nc1ccc(F)cc1)c(=O)n2C | 113% (inactive)
19 | Cc1ccc(N=C2CSc3nnc(-c4csc5c4CCCC5)n3N2)cc1 | -25.4% (active)
20 | CCOP(C)(=O)/C(Cc1ccc(OC)c(OC)c1)=N\O (stereo not drawn) | 98.1% (inactive)
21 | CC1=C(/C=C/C(C)=C/C=C/C(C)=C/C=N/NC(=S)NC(=S)N/N=C/C=C(C)/C=C/C=C(C)/C=C/C2=C(C)CCCC2(C)C)C(C)(C)CCC1 | 11.7% (inactive) and -28.1% (active)
22 | CSc1nc(NCCO)c(C#N)c(-c2cccc(N)c2)n1 | 96.1% (inactive)
23 | C/C(=N\O)C1(O)CCCCC1 | 83.6% (inactive)
24 | O=C1NN(C(=O)c2ccccc2)C(c2ccc(Cl)c(Cl)c2)=C/C1=C\c1ccccc1[N+](=O)[O-] | 12.7% [6.75 µM] (inactive)
25 | CCOc1ccc2nc(-c3cccc(OCC(=O)NC(C)C)c3)nc(Nc3ccc(-c4cn[nH]c4)cc3)c2c1 | 2.3% (active)
26 | COc1cc(/C=C/C(=O)c2c(C)nc3ccccc3c2C)ccc1OCCCN1CCN(C(=O)c2ccco2)CC1 | 74.7% (inactive)

Row | Structure (SMILES) | growth
27 | COc1ccc(NC2=NC(C)(CO)CS2)cc1 (stereo not drawn) | 91.1% (inactive)
28 | O=C(NC(Cc1cn(Cc2ccccc2)cn1)C(=O)O)OCC1c2ccccc2-c2ccccc21 (stereo not drawn) | 87.4% (inactive)
29 | C=CCn1c(SCC(=O)Nc2ccc(C(=O)/C=C/c3cc4cc(OC)ccc4nc3Cl)cc2)nnc1-c1ccc(Br)cc1 | 81.3% (inactive)
30 | COC1(OC)C2(Cl)C=C(c3ccccc3)C1(Cl)C(Cl)=C2Cl (stereo not drawn) | 83.7% (inactive)
31 | CCOC(=O)c1c2c(n3ccc(C)cc13)C(=O)c1ccccc1C2=O | 76.1% (inactive)
32 | Oc1ccc(/C=N/Nc2nnc(N/N=C/c3ccc(O)cc3O)c3ccccc23)c(O)c1 | -62.2% (active)
33 | c1ccc(C(NC2CC3CCC2C3)c2ccccc2)cc1 (stereo not drawn) | 100% (inactive)
34 | CCN1CCN(Cc2cn(CC(=O)Nc3ccc4c(ccn4Cc4ccccc4)c3)nn2)CC1 | 95.5% (inactive)
35 | Cc1ccc2cccc([N+](=O)[O-])c2n1 | 93.2% (inactive) and 94.6% (inactive)
36 | CC(C)(C)c1nn(-c2ccccc2)c2c1C(=O)CSC(c1ccccc1Cl)N2 (stereo not drawn) | -2.32% (active)
37 | Cc1ccc(C(=O)/C(=C/c2ccc([N+](=O)[O-])cc2)S(=O)Cc2ccccc2)cc1 (stereo not drawn) | 36.8% (inactive)
38 | CN(C)c1ccc2nc3ccc(=O)cc-3sc2c1 | -21.3% (active) and -7.59% (active)
39 | O=c1ccn2nc3ccccc3c2[nH]1 | 93.1% (inactive)
40 | CCOC(=O)Nc1ccc(-c2nc(-c3cccc(OCCN4CCOCC4)c3)c(-c3ccnc(Br)c3)[nH]2)cc1 | -23.2% (active)
41 | COc1ccc(OC)c(NCC(=O)n2nc(/C=C\c3ccc(O)c(OC)c3)cc2/C=C\c2ccc(O)c(OC)c2)c1 | -8.64% (active)
42 | C/C(=N\Nc1cc(C)c2ccccc2n1)c1ccccn1 | -47.1% (active)
43 | N#Cc1ccc(NC(=O)Nc2ccc(Oc3ccc(NC(=O)Nc4ccc(C#N)cc4)cc3)cc2)cc1 | -38.5% (active)
44 | OC(c1ccccc1)C(NC(Cc1ccccc1)c1ccccc1)c1ccccc1 (stereo not drawn) | 112% (inactive)
45 | COc1cccc(/C=N/Nc2nc3ccccc3s2)c1OC | 49.9% (inactive)
46 | CCCCCCCCCCCCCCCCCCOc1ccccc1CC(=O)OCCC[N+](C)(C)C | 9.1% (active)
47 | Cc1ccc(S(=O)(=O)Nc2nc3ccccc3nc2Nc2ccc3nsnc3c2)cc1 | 45.4% (inactive) and 37.2% (inactive)
48 | Cc1ccc(N2CCN(C(C)C(N)=O)CC2)cc1 (stereo not drawn) | 158% (inactive)
49 | CN(C)c1ccc2nc3ccc(N)cc3[n+](-c3ccccc3)c2c1 | -5.21% (active) and 4.22% (active)
50 | O=C(/C=C\c1ccc(Cl)c(Cl)c1)c1ccccc1 | 59.3% (inactive) and 99.9% (inactive)
51 | NS(=O)(=O)c1cc2c(cc1Cl)NC(C(Cl)Cl)NS2(=O)=O (stereo not drawn) | 91.5% (inactive) and 105% (inactive)
52 | O=C(Nc1cccc(Cl)c1)c1cc2ccccc2cc1O | 5.85% (active) and -13.6% (active)

Row | Structure (SMILES) | growth
53 | C#Cc1cccc(Nc2ncnc3cc(OC)c(OCCCCCCC(=O)NO)cc23)c1 | 2.38% (active)
54 | Nc1ncnc2c1c(-c1ccc(Oc3ccccc3)cc1)nn2C[C@H]1SSC[C@@H]1O | -22.5% (active)
55 | CC1(C)CC(=O)c2cc3c(N)c(C(=O)Nc4ccc(Cl)cc4)sc3nc2C1 | 107% (inactive)
56 | COC(=S)SCN(CSC(=S)OC)c1ccc(Cl)cc1 | 90.4% (inactive)
57 | O=C(CN1C(=O)NC2NC(=O)NC21)N/N=C/c1ccccc1[N+](=O)[O-] (stereo not drawn) | 99.2% (inactive)
58 | COCCn1c(-c2csc(-c3cn(C)c4ccc(OC)cc34)n2)cc2cccnc21 | 55.8% (inactive)
59 | O=C1OC(c2nc3ccccc3s2)=C/C1=C\c1ccc(O)cc1 | 98.2% (inactive)
60 | O=C(N/N=C/c1ccccc1O)C(O)(c1ccccc1)c1ccccc1 | 35% (inactive)
61 | O=C1c2c(c3c4ccccc4[nH]c3c3ccc4ccccc4c23)C(=O)N1CCN1CCCCC1 | 9.19% (active)
62 | Cc1cc(NS(=O)(=O)c2ccc(N=Nc3cc(N=Nc4ccc(S(=O)(=O)Nc5cc(C)nc(C)n5)cc4)c4c(NC(=O)C(Cl)Cl)cccc4c3OC(=O)C(Cl)Cl)cc2)nc(C)n1 (tested in a mixture with another compound) | 116% (inactive) and 98.5% (inactive)
63 | Nc1nc(N)c2cc(S(=O)(=O)c3ccccc3)ccc2n1 | 23.2% (inactive) and 20.7% (inactive)
64 | CN(C)C1CCN(C(=O)c2ccc(NC(=O)Nc3ccc(-c4nc(N5CCOCC5)nc(N5CCOCC5)n4)cc3)cc2)CC1 | 1.8% [2.5 µM] (active)
65 | CCOC(=O)c1cc(C(=O)c2cc(OC)c(OC)c(OC)c2)n2ncc3ccccc3c12 | 28.7% (inactive)
66 | O=C1CCC(=O)N1CC1CC2CCC1C2 (stereo not drawn) | 128% (inactive) and 97.8% (inactive)
67 | Cc1cccc(/C=C\C(=O)c2ccc(Cl)cc2)c1 | 90.1% (inactive) and 61.3% (inactive)
68 | COc1ccc(C(=O)c2cc3c(N)c(C(=O)Nc4cccc(Cl)c4C)sc3nc2C)cc1 | -60.6% (active)
69 | COc1ccc(C(=O)/C=C/c2c(C(F)(F)F)nc3ccccn23)cc1OC | 2.72% (active)
70 | COc1ccc(-c2nnc3n(C)c(=O)c4ccccc4n23)cc1N | -22.8% (active)
71 | Cc1cccc2c(=O)c3c(sc12)c(NCCCN)nc1ccccc13 | -34.9% (active)
72 | COc1ccc(Nc2ncccc2C(=O)NCc2cn(Cc3cccc(Oc4ccccc4)c3)nn2)c(OC)c1 | 18.9% (inactive)
73 | Nc1c(C(=O)Nc2cccc(Cl)c2Cl)sc2nc3c(cc12)C(=O)CCC3 | 96.6% (inactive)
74 | Cc1cc(Cl)c2c(Cl)ccc(Cl)c2n1 | 96.2% (inactive)
75 | C#COc1cccc(Nc2ncnc3ncc(NC(=O)CCl)cc23)c1 | -1.51% [6.25 µM] (active)
76 | Cn1c(-c2ccc(Br)cc2)c(O)c(=O)c2c(F)cccc21 | 122% (inactive)
77 | COc1ccc(CCN2C(=O)CCC3=C2CCCC3=O)cc1OC | 107% (inactive)
78 | CCOC(=O)C1=CN(C)C=C(C(=O)OCC)C1c1cc(Br)c(OCC)c(OC)c1 | 66.7% (inactive)
